# Measured values from PubChem BioAssay (NCATS).
# “And” between values parts separate entries of the source, which are not always exact repeats. Identical values can stand only once. A number with no mark means an inactive call.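 The calls were made as follows: active = compounds whose dose series gives a full or clear partial fitted curve of increased nuclear translocation; inconclusive = weak partial curve or effect only at the top dose; inactive = no dose-dependent translocation response.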
# Target: Glucocorticoid receptor (Homo sapiens) (UniProt P04150)
# Assay: GR-GFP Redistribution (AID 450)
# Details: U2OS GR-GFP nuclear translocation, laser cytometry, 2 h
# Source text: NIH Molecular Libraries Screening Centers Network [MLSCN]
# NIH Chemical Genomics Center [NCGC]
# The glucocorticoid receptor (GR) Redistribution assay (BioImage) enables the visualization of GR cytoplasmic to nuclear translocation by the use of a GR-GFP fusion. GR is normally cytosolic, however ligands such as dexamethasone, cause nuclear translocation where the protein binds to response elements and interacts with various co-factors to modulate transcription. Because both functional agonists and antagonists can induce nuclear translocation, this assay can detect ligands regardless of their effects on gene expression. GR-GFP expressing U20S cells were used here. Dexamethasone was the positive control for translocation and data normalization. Detection of nuclear translocation was performed in 1536-well plates using the Acumen laser scanning plate cytometer (TTP LabTech). Validation of this assay and a detailed protocol have been described.
# NCGC Assay Protocol Summary:
# GR-GFP U2OS cells were maintained in DMEM with Glutamax and high glucose, 1% v/v penicillin-streptomycin, and 0.5 mg/mL Geneticin. For cell culture, 10% […] fetal bovine serum (FBS) was used (Invitrogen #26140-079). For cell plating 10% dextran, charcoal-stripped FBS (Hyclone SH30068.03) was used. U2OS cells were trypsin treated, suspended in medium, and passed through a 40 um basket filter. The cells were seeded at 600 cells/5 uL/well into clear-bottom black sided 1536-well plates and incubated for approximately 20 hrs, 37degC, 5%, CO2 in a tissue culture incubator. Twenty-three nL of compound was delivered by pin tool and the plates were incubated as above for 2 hrs. The compounds were tested as a 7-point titration ranging from 46 uM to 0.6 nM. The cells were fixed using the Kalypsys Washer/Dispenser station. The fixing protocol involved aspiration of the cell media, addition of 6 uL/well of PBS, aspiration of PBS, addition of 5uL/well of 100% methanol, aspiration of methanol, and addition of 3 uL/well PBS with 1.5 uM propidium iodide (PI). The plates were read by the Acumen Explorer using a 1 x 8 um scan of the whole well area. PI fluorescence triggered the collection of PI and GFP signals. A nuclei population was defined by a 10 to 100 um width and depth filter that eliminated small and large fluorescent particles. Two subpopulations of nuclei were then defined by peak intensity of GFP fluorescence to obtain translocated and untranslocated objects. The number of translocated objects was used for data normalization.
# Keywords: NIH Roadmap, MLSCN, MLI, MLSMR, sOGT, qHTS, NCGC
# Potency is read from the fitted curve at half-maximal effect.
# Glucocorticoid receptor (Homo sapiens), sequence (P04150 whole entry, looked up): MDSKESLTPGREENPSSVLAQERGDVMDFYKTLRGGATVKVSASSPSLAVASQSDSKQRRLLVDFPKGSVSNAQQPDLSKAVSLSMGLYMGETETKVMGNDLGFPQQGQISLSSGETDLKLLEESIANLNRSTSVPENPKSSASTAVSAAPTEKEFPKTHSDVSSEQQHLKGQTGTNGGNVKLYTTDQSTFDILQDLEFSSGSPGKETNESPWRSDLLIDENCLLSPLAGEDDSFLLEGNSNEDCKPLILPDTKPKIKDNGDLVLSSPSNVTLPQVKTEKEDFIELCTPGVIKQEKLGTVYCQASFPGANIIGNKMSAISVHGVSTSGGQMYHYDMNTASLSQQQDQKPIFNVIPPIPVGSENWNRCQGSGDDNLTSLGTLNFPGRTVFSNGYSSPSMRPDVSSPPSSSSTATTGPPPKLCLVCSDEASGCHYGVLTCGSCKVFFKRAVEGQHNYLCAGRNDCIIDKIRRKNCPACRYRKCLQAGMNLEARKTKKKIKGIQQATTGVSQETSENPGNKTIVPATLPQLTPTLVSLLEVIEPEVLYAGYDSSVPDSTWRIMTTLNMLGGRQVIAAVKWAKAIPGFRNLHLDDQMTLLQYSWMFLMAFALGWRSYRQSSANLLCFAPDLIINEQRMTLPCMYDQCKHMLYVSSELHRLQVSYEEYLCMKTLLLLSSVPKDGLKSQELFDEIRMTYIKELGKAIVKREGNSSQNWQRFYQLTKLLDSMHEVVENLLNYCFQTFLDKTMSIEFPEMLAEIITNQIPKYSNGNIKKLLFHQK
row,Compound,Potency
1,O=c1ccc2cc(O[C@H]3O[C@@H](CO)[C@@H](O)[C@@H](O)[C@@H]3O)c(O)cc2o1,> 20.6 µM
2,CN1CC[C@]2(C)c3cc(O)ccc3N(C)[C@@H]12,> 46 µM and > 20.6 µM
3,CC(C)[C@@]1(NC(=O)[C@@H]2C[C@H]3c4cccc5[nH]cc(c45)C[C@@H]3N(C)C2)O[C@]2(O)[C@H]3CCCN3C(=O)[C@H](Cc3ccccc3)N2C1=O,> 20.6 µM
4,O=[N+]([O-])O[C@H]1CO[C@H]2[C@H]1OC[C@@H]2O[N+](=O)[O-],> 20.6 µM
5,O=C(NCNC(=O)N[C@H]1C(=O)NC(=O)N1CO)N[C@H]1C(=O)NC(=O)N1CO,> 20.6 µM
6,NNCc1cccc(O)c1,> 46 µM
7,CN1Cc2c(ccc3c2OCO3)[C@@H]2[C@@H](O)Cc3cc4c(cc3[C@@H]21)OCO4,> 20.6 µM and > 46 µM
8,CCNC[C@H](O)c1cccc(O)c1,> 20.6 µM
9,C=C[C@]12CN(C)[C@H]3C1[C@@]1(C(=O)Nc4ccccc41)[C@H]1C[C@H]2[C@H]3CO1,> 20.6 µM
10,C[C@]12CC[C@H](O)C[C@@H]1CC[C@H]1[C@H]2CC[C@]2(C)C(=O)CC[C@@H]12,> 46 µM and > 20.6 µM
11,CCN1C[C@@]2(COC)CC[C@H](O)[C@@]34[C@@H]2C[C@@H]([C@@H]13)[C@]1(O)C[C@@H](OC)C2C[C@H]4[C@H]1[C@H]2OC(C)=O,> 20.6 µM
12,CCCCCCC(C)(C)c1ccc([C@@H]2C[C@H](O)CC[C@@H]2CCCO)c(O)c1,> 46 µM
13,CC(C)[C@@]1(NC(=O)[C@@H]2C[C@H]3c4cccc5[nH]cc(c45)C[C@@H]3N(C)C2)O[C@]2(O)[C@H]3CCCN3C(=O)CN2C1=O,> 20.6 µM
14,CNC[C@H](O)c1ccc(O)c(OC)c1,> 20.6 µM
15,O=C(OC1CCN(CCCl)CC1)C(c1ccccc1)c1ccccc1,> 46 µM
16,CN1CCC2=C[C@H](O)[C@@H]3OC(=O)c4cc5c(cc4[C@H]3[C@H]21)OCO5,> 20.6 µM
17,CC[C@H](C)C(=O)O[C@@H]1[C@H](O)[C@@H]2[C@H](CN3C[C@@H](C)CC[C@@H]3[C@@]2(C)O)[C@@H]2C[C@@]34O[C@@]5(O)[C@@H](OC(=O)[C@](C)(O)CC)CC[C@@]3(C)[C@H]5[C@H](OC(C)=O)[C@@H](OC(C)=O)[C@H]4[C@]12O,> 20.6 µM
18,C[C@H]1CC[C@@]2(NC1)O[C@@H]1C[C@H]3[C@@H]4CC=C5C[C@@H](O)CC[C@]5(C)[C@@H]4CC[C@]3(C)[C@@H]1[C@@H]2C,> 20.6 µM
19,Cc1ccccc1-c1cncnc1NCCc1cnc[nH]1,> 46 µM
20,C[C@H]1OC[C@@H](C[N+](C)(C)C)O1,> 46 µM and > 20.6 µM

row,Compound,Potency
1,COc1cc(C(=O)OC2C[C@H]3CC[C@@H](C2)N3C)ccc1O (stereo not given in full),> 20.6 µM
2,COC1=CC(=O)O[C@@H](/C=C\c2ccccc2)C1,> 20.6 µM
3,CC1=C2[C@@H]3OC(=O)[C@@H](C)[C@@H]3CC[C@]2(C)C=CC1=O,> 20.6 µM
4,C[N+]1=Cc2cc3c(cc2CC1)OCO3,> 46 µM
5,CC(=O)O[C@H]1CC[C@@]2(C)C(=CC[C@@H]3[C@H]2CC[C@]2(C)C(=O)CC[C@H]32)C1,> 20.6 µM
6,Nc1c(C(=O)NCc2ccco2)c2nc3ccccc3nc2n1Cc1ccc(F)cc1,> 20.6 µM
7,O=C1NC(=S)NC(=O)C1=Cc1cccc2cc3ccccc3cc12,> 46 µM
8,CC[C@H]1CN2CC[C@@H]1C[C@H]2[C@@H](O)c1ccnc2ccc(OC)cc12,> 20.6 µM
9,CC(=O)N[C@@H]1CCSC1=O,> 20.6 µM
10,C(#CCN1CCCC1)CN1CCCC1,> 20.6 µM
11,C/C=C1\C[C@H](C)[C@@](O)(CO)C(=O)OCC2=CCN3CC[C@@H](OC1=O)[C@@H]23,> 20.6 µM
12,CN1C[C@H](CO)C=C2c3cccc4[nH]cc(c34)C[C@@H]21,> 20.6 µM
13,C#CCN(C)C(C)Cc1ccccc1 (stereo not given),> 20.6 µM
14,C/C=C1\C[N@@+]2(C)CC[C@@]34C(=C(C=O)[C@H]1C[C@H]32)Nc1ccccc14,> 20.6 µM
15,C[C@@H]1NCCc2cc(O)c(O)cc21,> 20.6 µM
16,CC1=CC(=O)C2=C(C)C[C@@H](O)[C@@H]3[C@@H](OC(=O)[C@H]3C)[C@H]12,> 20.6 µM
17,CN1CCN(c2ncc3ncc(=O)n(C)c3n2)CC1,> 9.22 µM
18,CCCN(C/C=C\I)[C@@H]1CCc2ccc(O)cc2C1,> 46 µM
19,CCCN(CCC)C(=O)Cc1c(-c2ccc(Cl)cc2)nc2c(Cl)cc(Cl)cn12,> 46 µM
20,COc1cc2c3cc1Oc1cc(ccc1O)C[C@@H]1c4c(cc(OC)c(O)c4Oc4cccc(c4)C[C@H]3N(C)CC2)CC[N+]1(C)C,> 20.6 µM
